Data published in the supplement of paper PMC6555819.

Experiments:
Assay in all cases: PBM binding z-score (relative to random genomic background probes); higher = stronger binding; sequences stand for … in GC…GCGATTGACAGCGTAGAATGAAGG
[1] = test system: PPARg:RXRa DBDmut IVT, anti-RXR (DBD mutation: RXRa K156A/R161A, NR concentration 270 nM, RXRa partner concentration 90 nM)
Summary of the method: (§1)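 Binding z-scores were set against random background probes. The data came from custom Agilent 4×180K protein-binding microarrays carrying double-stranded probes with 34-nt variable regions, incubated 1 h with ligand-free nuclear receptor dimers. Partner-specific antibodies detected binding, and scanned fluorescence was regression-normalized.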

[2] = test system: PPARg:RXRa IVT, anti-PPARg (NR concentration 270 nM, RXRa partner concentration 90 nM)
Summary of the method: as §1

[3] = test system: PPARg DBDmut:RXRa IVT, anti-PPARg (DBD mutation: PPARg1 K132A/R137A, NR concentration 270 nM, RXRa partner concentration 90 nM)
Summary of the method: as §1

[4] = test system: PPARg DBDmut IVT, anti-PPARg (DBD mutation: PPARg1 K132A/R137A, NR concentration 270 nM)
Summary of the method: as §1

[5] = test system: PPARg homodimer (NR concentration 180 nM)
Summary of the method: as §1

[6] = test system: PXR:RXRa (NR concentration 270 nM, RXRa partner concentration 90 nM)
Summary of the method: as §1

[7] = test system: PXR homodimer (NR concentration 270 nM)
Summary of the method: as §1

[8] = test system: RARa:RXR (NR concentration 270 nM, RXRa partner concentration 90 nM)
Summary of the method: as §1

[9] = test system: RARa homodimer (NR concentration 270 nM)
Summary of the method: as §1

[10] = test system: RARb:RXRa (NR concentration 270 nM, RXRa partner concentration 90 nM)
Summary of the method: as §1

Sequence | PBM binding z-score [1] | PBM binding z-score [2] | PBM binding z-score [3] | PBM binding z-score [4] | PBM binding z-score [5] | PBM binding z-score [6] | PBM binding z-score [7] | PBM binding z-score [8] | PBM binding z-score [9] | PBM binding z-score [10]
TCATATAGGTAAAGGTGAAAATCGAACGATATGA | 3.76 | 4.08 | 1.54 | 1.02 | 0.818 | 0.873 | 0.241 | 1.5 | 0.976 | 1.73
CCTACTGGGCCAAACGTCATTGATTCCAATGCTC | 6.22 | 3.97 | -0.542 | -0.413 | 0.259 | -0.508 | -0.633 | 0.0892 | -0.153 | 0.179
ATCTCTTGGTAACCAAGTTCAGTGAATGCCGAAC | -0.417 | 0.552 | 0.44 | 0.768 | 0.28 | 1.92 | 2.1 | 0.475 | -0.473 | 0.956
GCTATTGGTTGAAAGGGCAACCGAATGATTCTCG | 0.217 | 0.624 | 0.114 | -0.668 | 0.512 | 0.73 | 0.0657 | 1.48 | 0.176 | 1.87
CGTCCAAGGTCAGCGAGGTCAGTGAATGCCGAGT | 3.43 | 3.81 | -0.776 | -0.834 | 4.66 | 6.03 | 11.6 | 5.42 | 1.25 | 5.45
CCTCGGAGGACAACAGGAGGTCAGACCTGCCAGA | 0.294 | 0.546 | -0.564 | -0.997 | 1.43 | 2.11 | 0.241 | 2.19 | 0.183 | 2.89
CAAATTAGGTCAAAGGTCAAAGTCGAGCCAACCA | 8.74 | 8.96 | 4.97 | 4 | 6.21 | 7.1 | 2.26 | 8.95 | 3.73 | 5.94
ACTAGCAGGCGAAGTTTGGGTCACTCAAACAAAG | -0.461 | 0.0553 | -0.763 | -1.05 | -0.0559 | 0.583 | -0.27 | 1.15 | -0.491 | 1.14
CCTACTGGCCCAAGGTCATTGATCAGTCAAAGCA | -0.104 | 1.17 | -0.998 | -0.271 | 2.64 | 3.52 | 1.68 | 3.36 | 0.651 | 3.4
ATCTCTAGGTAAACAAGTTCAGTGAATGCCGAAC | 2.47 | 2.16 | 1.52 | 1.13 | 1.19 | 1.47 | 2.08 | 0.521 | 1.04 | 1.05
GGAACGAGGGCATTCGAGGTGATAGCATGGCGAT | 3.12 | 2.76 | 0.0817 | -0.391 | 0.378 | 2.36 | 0.0978 | 1.4 | -0.289 | 1.97
GCTAGTAGTTGAAAGGGCAACCGAATGATTCTCG | 0.195 | 1.26 | -0.638 | -0.335 | 1.55 | 0.658 | -0.0187 | 1.47 | -1.01 | 1.88
TACACAGGGTCAAAGGCCAGAGTACGAATGTCGA | 1.53 | 4.08 | 0.992 | 0.428 | 1.44 | 4.11 | 0.543 | 5.47 | 0.487 | 4.53
GGAACGAGGGCATGTTGATAGCAGAGTTTGATGG | 2.6 | 1.79 | 0.588 | -0.313 | 0.877 | 0.633 | 0.542 | 0.117 | 0.262 | 1.81
TGAATGATGTTATAAGATCAGGGAACGTTGCAAA | -1.12 | -0.0889 | 0.204 | 0.597 | -0.0286 | -0.22 | -0.193 | 0.123 | 0.481 | -0.32
TAGCCTAGGTCAGATCGGGCCAGTACACGCTATA | 0.552 | 1.62 | -0.751 | -0.825 | 0.487 | 1.33 | -0.37 | 0.937 | -0.817 | 3.22
CGTTCAAGGTCAGAGAGGTCAGTGAATGCCGAGT | 3.67 | 4.41 | 1.75 | 1.56 | 5.16 | 6.25 | 12.2 | 5.57 | 2.45 | 5.45
AGTCATAGTTCAGGACGAGGTAACGTAAAGCACG | -0.922 | 0.674 | 0.901 | 0.714 | 0.947 | 1.13 | 0.0157 | 1.31 | 0.185 | 2.59

Sequence | PBM binding z-score [1] | PBM binding z-score [2] | PBM binding z-score [3] | PBM binding z-score [4] | PBM binding z-score [5] | PBM binding z-score [6] | PBM binding z-score [7] | PBM binding z-score [8] | PBM binding z-score [9] | PBM binding z-score [10]
TAGCCTAGGTCATGGGCCAATATACCACGCGAAC | 1.34 | 3.16 | 0.749 | -0.176 | 1.44 | 1.86 | -0.28 | 2.92 | 0.353 | 3.77
CCTTACGGGTCACGAGGATATAGCACGACGAGCG | 3.74 | 4.93 | 1.1 | 0.884 | 2.13 | 3.42 | -0.093 | 4.41 | 1.37 | 4.59
CCTGCTGGGCCATCAGGTCATTGATATCAACGTT | 1.27 | 1.52 | -0.402 | -0.46 | 0.175 | 1.55 | 0.128 | 1.83 | -0.97 | 2.02
CAAACTATGTCACAGAGGTCAAAGTCCGTGCGTA | 5.08 | 5.55 | 0.905 | 0.872 | 3.02 | 5.88 | 3.31 | 5.97 | 1.58 | 4.19
CGAACTAGGGCATGAGTTGATAGCAAATGCCGAT | 7.01 | 6.1 | 1.05 | 0.0296 | -0.00514 | -0.191 | -0.257 | 0.155 | -0.133 | 1.12
TATGCAGGGTCAAAGGCCAGAGTACGAATGTCGA | 1.27 | 3.92 | 0.572 | 0.66 | 2.29 | 4.49 | -0.344 | 6.18 | -0.114 | 4.34
GCAGACTGGTGAAACGCAGGTAACTCAGGGTGGC | -0.965 | -0.728 | -0.431 | -1.07 | -1.3 | -0.855 | -0.855 | -0.718 | -1.39 | -0.689
TCTATTAGTTGATTTGGGCAACCGAAACAGCGGA | 2.03 | 0.616 | 1.09 | 1.16 | 0.506 | 0.543 | 0.421 | 0.432 | 0.567 | 0.368
CGTCCAAGGTCAAACGTCAGTGAAGAGATGACGG | 4.12 | 4.1 | 0.591 | -0.466 | 2.61 | 4.43 | 0.834 | 5.04 | 0.465 | 5.22
TCATATAAGTAAATGCTAGGTGAAAGTCCGATCT | 3.04 | 0.569 | 0.642 | 0.691 | 1.1 | 0.626 | 0.422 | 0.789 | 1.78 | 0.428
ACCGAAAGGTCGAAGGTGAGTATACCCACCCGAA | 0.582 | 2.06 | 0.374 | 0.174 | 0.885 | 3.14 | 0.0236 | 4.6 | 0.157 | 3.84
ATCGAAAGGTCGACGAGGGGAGTATACACCGTTT | 0.481 | 1.64 | 1.34 | 0.0319 | 1.49 | 2.39 | 0.488 | 3.37 | 0.328 | 3.74
CAAACTAGGTCACGAAAGGTCAAAGTAGAATGAC | 8.54 | 9.02 | 2.85 | 3.25 | 6.18 | 6.93 | 2.94 | 7.51 | 4.51 | 5.71
AGTCAAAGTTCACTAGGTAACGTAAGATTCAGCT | 2.87 | 5.16 | 1.07 | 1.01 | 2.38 | 3.71 | 2.66 | 2.74 | 0.986 | 4.72
TCTCGGAGGACACGAAGGTTAGAGCTTTCCAGAG | 0.921 | 0.171 | -0.626 | -1.17 | -0.693 | 0.0364 | -0.704 | 0.0543 | -1.13 | 1.88
CATACAGGGTCAACTAGGCCAGAGTAGGGACGGC | 2.92 | 4.23 | 1.17 | 0.243 | 2.2 | 3.61 | 0.451 | 4.7 | 0.953 | 4.66
CGTCCAAGGTTAGAGAGGTCAGTGAATGCCGAGT | 0.939 | 1.57 | -1.21 | -1.38 | 2.67 | 4.07 | 7.59 | 3.61 | 1.11 | 3.66
